# Test results taken from PubChem BioAssay (NCATS).
# Results filed as inconclusive are left out. A number with no mark means an inactive call. Calls of active or inactive are those of the source. Calls follow the shape of the full dose curve.
# Assay: Primary qHTS for Vero E6 cytotoxicity: counterscreen for inhibitors of SARS-S pseudo-typed particle cell entry (AID 1479150)
# Conditions: cell viability; series mostly up to 57.1 µM; activity change, negative = cytotoxicity: at the top concentration
# % is scaled to controls: 0 for no effect and ±100 for the full control effect.
Compound,outcome,"activity change, negative = cytotoxicity"
CCOC(=O)COc1ccc2c(C)c(CCN(CC)CC)c(=O)oc2c1,inactive,
O=[N+]([O-])c1ccc(/C=C/c2cccc(CO)n2)o1,inactive,
COCC(=O)Nc1cc(Sc2ccccc2)ccc1N=C(NC(=O)OC)NC(=O)OC,inactive,
CCC(C)C(NC(=O)C(Cc1ccc(O)cc1)NC(=O)C(NC(=O)C(CCCN=C(N)N)NC(=O)C(N)CC(=O)O)C(C)C)C(=O)NC(Cc1cnc[nH]1)C(=O)N1CCCC1C(=O)NC(Cc1ccccc1)C(=O)O (configuration not stated),,3.73%
OC[C@H]1O[C@@H](O)[C@H](O)[C@@H](O)[C@@H]1O,,1.57%
COCC1=C(C(=O)OC(C)OC(=O)OC(C)C)N2C(=O)[C@@H](NC(=O)/C(=N/OC)c3csc(N)n3)[C@H]2SC1 (some centres not stated),,-4.93%
CC(Cc1ccc2c(c1)OCO2)NCC(O)c1ccc(O)c(O)c1 (configuration not stated),inactive,
OC[C@H]1O[C@@H](OC[C@H]2O[C@@H](O[C@@H]3[C@@H](O)[C@H](O)O[C@H](CO)[C@H]3O)[C@H](O)[C@@H](O[C@@H]3O[C@H](CO)[C@@H](O)[C@H](O)[C@H]3O)[C@@H]2O)[C@H](O)[C@@H](O)[C@@H]1O,inactive,
CC(C)(C)c1ccc(CN2CCN(C(c3ccccc3)c3ccc(Cl)cc3)CC2)cc1 (configuration not stated),,4.36%
CC1=CC(O)CC(C)(C)C1/C=C/C(C)=C/C=C/C(C)=C/C=C/C=C(C)/C=C/C=C(C)/C=C/C1=C(C)CC(O)CC1(C)C (configuration not stated),,1.67%
O=C(N[C@H]1CCS[C@H]2CCC[C@@H](C(=O)O)N2C1=O)[C@@H](S)Cc1ccccc1,inactive,
CC1(C)S[C@@H]2[C@H](NC(=O)C(C(=O)O)c3ccsc3)C(=O)N2[C@H]1C(=O)O (some centres not stated),,-3.96%
